Screening data (PubChem)
CendR NRP1 mod: modulators of CendR peptide binding to human neuropilin-1; O14786; FAM-RPARPAR peptide binding to NRP-1, fluorescence polarization; inhibition, % at 25 µM; 360,000 compounds, 0.85% hits; AID 602438;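 active means inhibition or corrected inhibition above about 18%, plus a signal ratio from 0.5 to 1.5, limit read from the data, passing the limit was not always enough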
Target sequence (O14786 whole entry, looked up): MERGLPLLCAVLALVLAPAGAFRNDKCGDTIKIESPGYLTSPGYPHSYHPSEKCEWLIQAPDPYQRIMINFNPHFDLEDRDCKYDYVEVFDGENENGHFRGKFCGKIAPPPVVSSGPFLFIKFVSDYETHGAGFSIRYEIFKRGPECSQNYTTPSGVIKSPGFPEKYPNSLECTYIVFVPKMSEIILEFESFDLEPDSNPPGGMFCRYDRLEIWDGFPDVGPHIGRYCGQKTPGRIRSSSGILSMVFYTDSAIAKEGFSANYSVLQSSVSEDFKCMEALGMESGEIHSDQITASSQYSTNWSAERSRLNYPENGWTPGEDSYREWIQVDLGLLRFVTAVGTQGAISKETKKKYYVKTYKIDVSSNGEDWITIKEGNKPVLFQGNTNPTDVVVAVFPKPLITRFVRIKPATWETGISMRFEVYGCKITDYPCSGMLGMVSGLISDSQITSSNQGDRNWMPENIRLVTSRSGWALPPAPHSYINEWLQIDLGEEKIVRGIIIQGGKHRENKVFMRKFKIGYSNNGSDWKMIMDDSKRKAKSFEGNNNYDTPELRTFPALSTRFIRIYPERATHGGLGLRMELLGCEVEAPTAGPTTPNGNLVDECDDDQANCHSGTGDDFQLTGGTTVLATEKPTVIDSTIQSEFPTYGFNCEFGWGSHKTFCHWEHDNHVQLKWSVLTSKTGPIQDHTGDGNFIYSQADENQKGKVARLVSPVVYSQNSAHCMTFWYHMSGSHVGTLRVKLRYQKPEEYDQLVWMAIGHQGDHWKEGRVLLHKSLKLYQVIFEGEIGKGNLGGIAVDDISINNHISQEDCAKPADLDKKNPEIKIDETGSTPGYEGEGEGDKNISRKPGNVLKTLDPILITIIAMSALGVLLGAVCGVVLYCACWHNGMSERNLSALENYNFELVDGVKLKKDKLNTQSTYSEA
FAS TE block: FAS thioesterase (human) inhibition. P49327. recombinant FAS-TE, OMFH fluorogenic substrate, fluorescence endpoint. inhibition, % at 15 µM. 360,000 compounds, 0.67% hits;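 active means compounds whose normalised, plate-corrected inhibition of enzyme fluorescence in the single-dose primary screen is 50% or more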;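 further: 0% = DMSO with enzyme and 100% = substrate without enzyme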
NadD inh: blocks S. aureus nicotinate mononucleotide adenylyltransferase; purified NadD enzyme, colorimetric absorbance read-out; inhibition, % at 20 µM; 360,000 compounds, 0.78% hits; AID 602399; in the data active means inhibition above about 26%
Myeloid diff MLP: promotes myeloid progenitor differentiation | AID 624256 | calls only at 10 µM | ER-HoxA9 myeloid progenitors, lysozyme-GFP differentiation, flow cytometry | 360,000 compounds, 1% hits;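 active means normalized GFP-positive differentiation at or above the plate's own cutoff, the solvent-only control mean plus 3 SD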;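 further: cells exposed to compound for four days before flow analysis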
CRFBP-R2 block: CRF-BP/CRF-R2 complex antagonism; AID 588475; inhibition, % at 11.8 µM; 350,000 compounds, 0.59% hits; HEK293 CRF-R2/CRF-BP, CRF-induced calcium fluorescence;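 active means inhibition of the ligand-induced calcium signal above about 50% at the single tested concentration, limit read from the data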
NadD inh conf: confirmation of Staphylococcus aureus NadD inhibitors | AID 624309 | purified S. aureus NadD, colorimetric enzyme assay | shares compounds with NadD inh | 2,000 compounds, 13% hits | inhibition, % at 20 µM; in the data active means inhibition mostly above about 42%, no sharp cut-off; inactive means mostly below about 42%
The depositor's hits bear a star. Only some compounds are listed: those with a hit (about 3.6% of all), similar ones and a draw of the others.

`C[C@H](CO)N1C[C@H](C)[C@@H](CN(C)Cc2ccncc2)OCCCC[C@H](C)Oc2ccc(NC(=O)CCCN(C)C)cc2C1=O` gave CendR NRP1 mod -12.5, FAS TE block -2.1, NadD inh 54.4*, Myeloid diff MLP inactive and NadD inh conf 26.9.
`CCOC(=O)Cn1c(=NC(=O)c2cc(-c3cccs3)nc3ccccc23)sc2cc(S(N)(=O)=O)ccc21` gave CendR NRP1 mod -52.1, FAS TE block 1.2, NadD inh 55.5*, Myeloid diff MLP inactive, CRFBP-R2 block -17.1 and NadD inh conf 61.2*.
N#CC1=C(S)N(c2ccccc2)C(c2ccc(-c3cccc(Cl)c3)o2)NC1=O (stereo not given) was read as CendR NRP1 mod -33.5, FAS TE block 13.9, NadD inh 41.7*, Myeloid diff MLP inactive, CRFBP-R2 block -23.9 and NadD inh conf 48.1.
`N/C(=N\N=C\c1ccnc2ccccc12)SC1CC(=O)N(c2ccc(Br)cc2)C1=O` (stereo not given) gave CendR NRP1 mod -0.2, FAS TE block 12.5, NadD inh 46.4*, Myeloid diff MLP inactive, CRFBP-R2 block 8.3 and NadD inh conf 7.4.
`COc1ccc(C(C(=O)NC2CCCC2)N(C(=O)c2snc(-c3ccc(F)cc3)c2N)c2cccc(F)c2)cc1` (stereo not given) gave CendR NRP1 mod -12.4, FAS TE block -4.2, NadD inh 38.8*, Myeloid diff MLP inactive, CRFBP-R2 block 1.5 and NadD inh conf 6.4.
For Cc1ccccc1C1C(C#N)=C2N=C(N)c3c(sc4c3CCCCC4)N2C2=C1C(=O)CCC2 (stereo not given) the results were CendR NRP1 mod -50.7, FAS TE block -49.3, NadD inh 42.9*, Myeloid diff MLP inactive, CRFBP-R2 block -21.2 and NadD inh conf 39.9.
Cc1ccc(CSc2nnc(-c3cccnc3)n2N)cc1 was read as CendR NRP1 mod 5.5, FAS TE block -4.6, NadD inh 4.4, Myeloid diff MLP inactive and CRFBP-R2 block 5.6.
For CC(C)(C)OC(=O)N1CCC(NC(=O)c2nc[nH]c2C(=O)N2CCN(C(=O)OC(C)(C)C)CC2)CC1 the results were CendR NRP1 mod 4.1, FAS TE block -5.8, NadD inh -2.0, Myeloid diff MLP inactive and CRFBP-R2 block 6.8.
Screening OCCC1CN(Cc2cc3c(cc2Cl)OCO3)CCN1C1CCCCC1 (stereo not given) returned CendR NRP1 mod -13.0, FAS TE block -8.0, NadD inh 5.1, Myeloid diff MLP inactive and CRFBP-R2 block -8.7.
`CC(=O)N1CCSc2ccc(S(=O)(=O)NCCc3ccc(Cl)cc3)cc21` gave CendR NRP1 mod 2.3, FAS TE block 11.7, NadD inh -3.1, Myeloid diff MLP inactive and CRFBP-R2 block -3.9.
O=C(Cc1csc(Nc2nc(=S)[nH]c3ccccc23)n1)N1CCN(c2cccc(C(F)(F)F)c2)CC1 was read as CendR NRP1 mod -19.6, FAS TE block 1.2, NadD inh 33.3*, Myeloid diff MLP inactive, CRFBP-R2 block 2.3 and NadD inh conf 7.6.
For N#Cc1c(N(CCO)CCO)nc(N)c2c(N)nc3c(c12)CC(=O)N3CC1CCCO1 (stereo not given) the results were CendR NRP1 mod 9.6, FAS TE block -5.0, NadD inh -18.4, Myeloid diff MLP inactive and CRFBP-R2 block 2.0.
`O=C(Nc1nnc(C2CC2)s1)c1ccc(Cl)c(S(=O)(=O)N2CCc3ccccc3C2)c1` gave CendR NRP1 mod 2.7, FAS TE block 12.9, NadD inh 33.0*, Myeloid diff MLP inactive, CRFBP-R2 block -3.8 and NadD inh conf -1.4.
`CCOc1ccccc1Nc1nc(-c2sc(NC(=O)c3cccc(Cl)c3)nc2C)cs1` gave CendR NRP1 mod -8.8, FAS TE block 23.1, NadD inh 55.3*, Myeloid diff MLP inactive, CRFBP-R2 block -20.7 and NadD inh conf -0.2.
`COC(=O)c1ccccc1NC(=O)C1CC(c2ccccc2O)=NO1` (stereo not given) gave CendR NRP1 mod 15.6, FAS TE block 16.9, NadD inh -5.8, Myeloid diff MLP inactive and CRFBP-R2 block 11.5.
`COc1ccc(/C=C/C(=O)NC(=S)NNC(=O)[C@H]2C[C@@H]2c2ccccc2)cc1OC` gave CendR NRP1 mod -4.9, FAS TE block -6.3, NadD inh 58.6*, Myeloid diff MLP inconclusive, CRFBP-R2 block -3.7 and NadD inh conf 13.0.
